Compound activity: PubChem, National Center for Advancing Translational Sciences (NCATS)
D2 ag-1 = agonists of human D2 dopamine receptor (beta-arrestin); P14416; DiscoveRx PathHunter D2 beta-arrestin, luminescence, 90 min; 100% = 57 uM dopamine signal; activation, % (test concentration not listed); hit rate 0.084% among 360,000; AID 624465; in the data active = activation above about 40%; inconclusive = between about 15% and that limit
Target sequence (P14416 whole entry, looked up): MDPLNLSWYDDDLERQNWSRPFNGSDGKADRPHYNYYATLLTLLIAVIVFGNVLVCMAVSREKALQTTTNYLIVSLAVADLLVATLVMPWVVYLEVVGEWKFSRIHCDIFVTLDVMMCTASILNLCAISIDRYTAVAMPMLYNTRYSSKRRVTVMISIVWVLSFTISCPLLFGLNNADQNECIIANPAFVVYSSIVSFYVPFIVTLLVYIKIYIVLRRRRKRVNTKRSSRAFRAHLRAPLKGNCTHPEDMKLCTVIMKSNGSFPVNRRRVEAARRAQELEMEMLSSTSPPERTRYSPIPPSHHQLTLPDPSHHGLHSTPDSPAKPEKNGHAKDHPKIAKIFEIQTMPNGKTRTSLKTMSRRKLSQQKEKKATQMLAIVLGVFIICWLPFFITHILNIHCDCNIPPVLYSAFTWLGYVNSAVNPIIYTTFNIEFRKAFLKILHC
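Agonist mode: compounds alone added to overnight-plated D2 PathHunter cells for 90 min at 37 C, with 57 uM final dopamine (EC100) defining full response. Beta-arrestin recruitment detected by chemiluminescent reagent, read after 1 h at ambient temperature.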
D2 ag-2 = activates the human D2 dopamine receptor; P14416; HEK293 T-REx D2 cells, calcium flux agonist mode; activation, % at 2 µM; hit rate 0.53% among 340,000; AID 485358;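 active = activation over 3 SD above normal in the single-dose calcium agonist read, cut at about 30% in these data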
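Calcium-flux readout, 1 cycle/sec over 180 s following compound pin transfer, in inducible HEK293 Trex D2 cells (force-coupled); dopamine controls included. Positive calcium responses during this window marked compounds as potential agonists.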
D2 PAM-1 = positively modulates the human D2 dopamine receptor allosterically; P14416; HEK293 T-REx D2, calcium flux, EC20 dopamine potentiation; potentiation, % at 10 µM; hit rate 0.34% among 340,000; AID 485347;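 active = potentiation over 3 SD above the plate norm, cut at about 30% in these data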
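Calcium flux readout, no-wash dye, 1 read/s. Inducible HEK293 Trex D2 line, overnight 30 C. Compound alone 180 s (agonist flags), then EC20 dopamine, another 180 s to score potentiation.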
D2 PAM-2 = human D2 receptor positive allosteric modulation. hit rate 0.23% among 360,000. DiscoveRx D2 beta-arrestin cells, luminescence, 90 min; 100% = 57 uM dopamine signal. P14416. potentiation, % (test concentration not listed); in the data active = potentiation above about 50%; inconclusive = mostly about 30% to 49%
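PathHunter D2 cells, attached overnight at 37 deg C, received compound in DMSO plus dopamine at EC20 (50 nM final) for 90 min at 37 deg C. Beta-arrestin recruitment was read as luminescence after 1 h with detection reagent at ambient temperature.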
D2 antag = antagonizes the human D2 dopamine receptor; P14416; HEK293 TREx D2 cells, calcium flux, dopamine EC80; inhibition, % at 10 µM; hit rate 2% among 340,000; in the data active = inhibition above about 30%; inactive = below that, where a call was filed
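Calcium flux kinetic readout in an inducible HEK293 TREx D2 line plated overnight at 30 C. After 180 s compound exposure, an EC80 dopamine challenge follows with another 180 s kinetic read to detect antagonism.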
Hits are given with their value; i = inactive; ? = inconclusive; nt = no result given. Hits are enriched below; roughly 2.4% of the tested compounds scored in any of these assays.

SMILES	D2 ag-1	D2 ag-2	D2 PAM-1	D2 PAM-2	D2 antag
COC(COC(N)=O)C1=C(N2CC2)C(=O)C(C)=C(N2CC2)C1=O (stereo unspecified)	?	nt	nt	72.2	nt
Cc1ncc([N+](=O)[O-])n1CCOC(N)=O	i	i	i	i	38.2
COc1cccc(CNCCc2c[nH]c3ccccc23)c1	i	i	i	i	46.3
COc1ccc2c(c1OC)CN1CCc3cc4c(cc3[C@H]1C2)OCO4	i	i	i	i	i
Cc1ccc(C2CC3CCC(C2)N3Cc2ccccc2F)cc1 (stereo unspecified)	i	i	i	i	67.8
CCCCCCn1c(O)c(C=Nc2ccccc2N2CCOCC2)c(=O)[nH]c1=S	i	i	i	i	37
Cc1ccc(N2C(=O)NC(=O)/C(=C\C=C\c3ccco3)C2=O)cc1	i	nt	i	i	nt
Cc1ccc(Cn2cccc(C(=O)Nc3ccc4c(c3)OCCO4)c2=O)cc1	nt	i	i	nt	nt
CC(=O)c1ccc(OC(NC(=O)c2ccco2)C(Cl)(Cl)Cl)cc1 (stereo unspecified)	i	i	32.0	i	i
CNC(C)Cc1ccccc1Sc1ccc(O)cc1 (stereo unspecified)	i	i	i	i	67.4
CCCCn1c(O)c(/C=N/N2CCOCC2)c(=O)[nH]c1=S	i	i	i	i	i
CCOc1ccc(C2C(C#N)=C(N)Oc3c2c(=O)oc2ccccc32)cc1 (stereo unspecified)	i	i	i	i	30.7
Cc1ccc(Cl)cc1NC(=O)N(Cc1ccc2c(c1)OCO2)C1CCN(Cc2ccccc2)CC1	nt	i	i	nt	nt
CCC1(C)OC(c2ccccc2)=C/C(=C/C=C2C(=O)NC(=O)NC2=O)O1 (stereo unspecified)	i	i	i	i	43.3
Cc1ccc2c(c1)Oc1ccccc1N=C2	i	nt	nt	i	nt
CC(C)N1CCN(Cc2cccc([N+](=O)[O-])c2)CC1	i	i	nt	i	i
Cc1cc(C(=O)O)c(C)n1C1CC1	i	nt	nt	i	nt
Cc1nc2ccccc2c(=O)n1-c1ccccn1	i	i	i	i	35
Nc1c(C(=O)NCc2ccco2)c2nc3ccccc3nc2n1CCN1CCCCC1	i	i	30	i	i
COc1ccc(C(=O)C2CCCN(C3CSCCSC3)C2)c(OC)c1 (stereo unspecified)	i	i	i	i	57
CCN1C(=O)CC(c2cccnc2)=Nc2ccccc21	i	i	i	i	31.4
COc1ccc(CN2CC=C(c3ccc(F)cc3)CC2)cc1Br	i	i	i	i	63
OC(CNC1CCCCC1)C(F)(F)F (stereo unspecified)	i	i	i	i	40
CN1CC(C(=O)c2ccccc2)C(c2ccccc2)C1 (stereo unspecified)	i	i	i	i	35
COC(=O)C1=C(c2ccc(OCc3ccccc3)c(F)c2)C[C@@H]2CC[C@H]1N2C	i	nt	nt	i	nt
SMILES	D2 ag-1	D2 ag-2	D2 PAM-1	D2 PAM-2	D2 antag
CCN1CCN(Cc2cc(Br)ccc2O)CC1	i	i	i	i	64
O=C(Nc1ccc(OC(F)(F)F)cc1)c1cccn(Cc2ccccc2Cl)c1=O	nt	i	i	nt	nt
COc1cc2c(cc1OC)C1[C@H]3C(=CC[C@H]1OC2O)CCN3C (stereo partly specified)	i	nt	nt	i	nt
Cc1cccc(NC(=O)Cn2cc(C(=O)c3ccccc3)c3ccccc32)c1C	nt	i	i	nt	nt
C[C@@H]1CC[C@H]2[C@@H](C)C(=O)O[C@@H]3O[C@@]4(C)CC[C@@H]1[C@]32OO4	?	i	i	64.0	i
CN1CC=C(c2c[nH]c3ccccc23)CC1	i	i	i	i	74.7
CCN(CC)c1ccc(CN2CC=C(c3ccc(F)cc3)CC2)cc1	i	i	i	i	41
COc1ccc(OC(=O)N(C)C[C@H]2OCc3cnnn3CCCC(=O)N([C@H](C)CO)C[C@H]2C)cc1	i	nt	nt	nt	nt
C1=C(c2c[nH]c3ccccc23)CCN(Cc2ccccc2)C1	i	i	i	i	69.8
COc1ccc2[nH]cc(CCNCc3cccnc3)c2c1	i	i	i	i	i
CCn1ccnc1CN1CCCC(C(=O)c2ccc(SC)cc2)C1 (stereo unspecified)	i	i	i	i	i
